# Source: PubChem
# A selection: hits, their analogues and other compounds. The true share with any hit is near 5.9%.
# rCAG RNA binder: r(CAG) repeat RNA binding | TO-PRO-1 dye displacement fluorescence | inhibition, % at 3 µM | hit rate 1.3% among 370,000;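 active = inhibition above the plate cutoff, the mean of all test compounds on that plate plus 3 SD, cut at about 35% in these data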;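 also: 0% = DMSO alone and 100% = 100 µM mitoxantrone as full dye displacement; higher means more dye released from RNA so lower well fluorescence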
# ABHD5-PLIN5 inh: blocks binding of human ABHD5 to perilipin-5. AID 602281. Q00G26+Q8WTS1. inhibition, % at 4 µM. Split G. princeps luciferase complementation, luminescence, 4 h. hit rate 0.78% among 360,000;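 active = inhibition above the mean inhibition across every tested compound plus 3 SD, cut at about 22% in these data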;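 also: 0% = DMSO only wells and the 100% control is not disclosed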
# ALR H2O2 inh: human ALR oxidase inhibition via reduced H2O2 | P55789 | purified ALR, DTT oxidation, H2O2 HRP-luminol luminescence | inhibition, % (test concentration not listed) | hit rate 3.8% among 290,000;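 active = mean replicate inhibition above about 79%, with every replicate also reaching it, limit read from the data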
# Target sequence (P55789 whole entry, looked up): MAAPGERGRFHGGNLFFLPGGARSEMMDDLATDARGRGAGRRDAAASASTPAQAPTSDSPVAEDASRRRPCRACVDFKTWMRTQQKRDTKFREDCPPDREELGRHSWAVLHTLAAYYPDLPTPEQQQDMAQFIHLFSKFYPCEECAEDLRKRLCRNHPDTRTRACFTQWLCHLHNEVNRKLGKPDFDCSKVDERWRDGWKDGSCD
# Rtt109 Vps75: C. albicans Rtt109 histone acetyltransferase inhibition; Q5AAJ8; purified Rtt109/Vps75, ThioGlo CoA-SH fluorescence, 4 h; inhibition, % at 34.9 µM; hit rate 0.16% among 330,000;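 active = inhibition of at least 50% in every replicate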
# Target sequence (Q5AAJ8 whole entry, looked up): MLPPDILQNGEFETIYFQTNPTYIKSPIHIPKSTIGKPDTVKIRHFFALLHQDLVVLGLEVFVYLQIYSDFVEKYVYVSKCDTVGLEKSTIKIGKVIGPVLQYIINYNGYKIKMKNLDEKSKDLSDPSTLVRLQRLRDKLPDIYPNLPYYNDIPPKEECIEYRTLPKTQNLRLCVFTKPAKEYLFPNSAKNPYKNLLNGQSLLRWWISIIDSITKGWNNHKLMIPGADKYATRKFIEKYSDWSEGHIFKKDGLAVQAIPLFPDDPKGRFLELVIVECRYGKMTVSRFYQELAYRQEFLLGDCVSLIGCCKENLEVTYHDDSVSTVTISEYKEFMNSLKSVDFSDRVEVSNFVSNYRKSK
# LANA-H2B inh: blocks KSHV LANA binding to histone H2A/H2B | cell-free LANA-H2A/H2B peptide, fluorescence polarization | inhibition, % (no concentration beside the values) | hit rate 0.6% among 320,000 | AID 2629; in the data active = inhibition mostly above about 10%, no sharp cut-off; inactive = mostly below about 6.7%
# PRMT1 FP inh: PRMT1 (human) inhibition, primary screen; Q99873; recombinant PRMT1, activity-based probe fluorescence polarization; inhibition, % at 2.79 µM; hit rate 1.3% among 370,000;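 active = inhibition above about 21% made by adding two undisclosed values, limit read from the data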
# * hit, by the source's call; ? = inconclusive; · = no result shown.
SMILES,rCAG RNA binder,ABHD5-PLIN5 inh,ALR H2O2 inh,Rtt109 Vps75,LANA-H2B inh,PRMT1 FP inh
Cc1cc2nc(=O)c(/C=C3\C=Nc4ccccc43)c(N)n2o1,9,2,-5,·,9,-4
O=C(CSc1ncn[nH]1)CSc1ncn[nH]1,-3,-2,94*,-1,-1,8
CC(SCC(=O)Nc1ccccc1)c1nc2ccccc2c(=O)[nH]1 (stereo not given),-4,-6,-21,-4,-7,0
CCn1c(/C=C/c2ccc(O)cc2)nc2ccccc2c1=O,1,2,98*,5,-6,1
CCOC(=O)c1ccccc1NC(=O)COc1ccccc1,-6,-5,97*,3,2,5
CN(C(=O)c1cccc(NC(=O)Cc2ccc(NC(=O)C3CCN(C(=O)C4CC4)CC3)cc2)c1)C1CCCCC1,6,5,·,-9,·,-1
COC(=O)[C@@]12CCCCC3=C1N(CCC3)C(=O)[C@H]2CC(=O)N1CCC(c2ccccc2)CC1,4,·,·,·,·,3
COc1ccc(CNC[C@@H](CCCCN(C)Cc2ccc(OC)cc2)N2C[C@H](c3ccccc3)N(CCc3ccc(Cl)c(Cl)c3)C(=O)C2=O)cc1,·,32*,-36,19,-4,·
C=CCNC(=O)c1onc(CSc2cc(C)cc(C)c2)c1C(=O)O,25,-8,1,-9,-1,2
CN(C(=O)c1ccc2c(c1)OCO2)C1(C)CCS(=O)(=O)C1 (stereo not given),0,9,-2,2,14*,2
CN(C(=O)COC(=O)c1ccccc1Nc1ccccc1)C1CCS(=O)(=O)C1 (stereo not given),0,9,99*,-4,-5,6
CCc1ccc(/C=C2\SC(=S)N(CCCC(=O)Nc3ccccc3C(=O)O)C2=O)cc1,8,-4,97*,2,-8,-2
CCOC(=O)C1CCN(S(=O)(=O)c2ccc3c(c2)CC(C)N3C(=O)C2CCC2)CC1 (stereo not given),-2,-1,-4,54*,4,-3
CCOc1ccc(N(CC(=O)Nc2cc(C)cc(C)c2)S(C)(=O)=O)cc1,-1,2,-32,0,0,0
O=C(C[C@H]1CC[C@@H](NS(=O)(=O)c2ccccc2)[C@@H](CO)O1)NCc1ccc(Cl)c(Cl)c1,1,-2,·,·,·,3
O=C(CN1C(=O)/C(=C\C=C\c2ccccc2)SC1=S)Nc1ccc(F)cc1,13,0,-2,0,-4,0
CC(=O)c1ccc(-c2ccc(C(=O)NC3CC(C)(C)NC(C)(C)C3)o2)cc1,10,2,98*,6,-2,12
CS(=O)(=O)Nc1ccc(-c2n[nH]c(=S)n2-c2ccccc2)cc1,5,-5,97*,22,-2,-3
O=S(=O)(Nc1ccc2c(c1)OCO2)c1ccc(F)c(F)c1,1,1,88*,1,27*,-3
CC(=O)Nc1ccc(-c2csc(NC(=O)c3ccc(C)o3)n2)cc1,9,10,11,7,-6,2
CCCC(=O)Nc1ccc(C(=O)NNC(=S)NC(=O)c2cccs2)cc1,9,-1,14,60*,3,0
CCCCCCCCCCCCN1[C@@H](CC(=O)O)c2cc(C(F)(F)F)ccc2S1(=O)=O,28,-4,98*,?,10,3
Cc1ccc(N2C(=O)CSC2c2ccc3c(c2)OCO3)cc1 (stereo not given),0,2,99*,3,-3,1
COc1ccc(NC(=O)CSc2nc3[nH]c(=O)cc(O)c3s2)cc1OC,18,-10,99*,4,8,6
CC(C)(C)c1cc[n+](-c2[nH]c(=O)sc2/C=N/N=C(\[O-])c2cccnc2)cc1,1,-3,9,5,-8,1
SMILES,rCAG RNA binder,ABHD5-PLIN5 inh,ALR H2O2 inh,Rtt109 Vps75,LANA-H2B inh,PRMT1 FP inh
COc1ccccc1CNc1nc(Nc2cccc(-c3cnco3)c2)c2sccc2n1,8,8,·,·,·,-5
COC(=O)C1=C(C)N(Cc2ccccc2C(F)(F)F)C(=NCc2ccccc2)NC1c1ccc(F)cc1 (stereo not given),2,·,·,·,·,-2
N/C(=N\O)c1ccccc1N1CCCCC1,-1,1,90*,11,5,-1
CC(C)c1ccc(NC2CCCN(C(=O)CCN3CCCC3=O)C2)cc1 (stereo not given),-7,0,78*,3,-3,4
O=C(CSc1nnc(-c2ccccc2)n1-c1ccc(Cl)cc1)c1ccccc1Br,15,·,·,·,·,3
COc1ccc(/C=N/NC(=O)c2ccc(C)cc2)cc1CN1CCN(c2ccc(F)cc2)CC1,·,0,·,-9,-3,·
O=C(CCCN1C(=O)/C(=C\c2ccccc2)SC1=S)Nc1ccc(C(=O)O)cc1,3,6,2,0,2,-8
CC(C)C[C@H]1CNC(=O)C(=O)N1C[C@@H]1CCCN1C[C@H](Cc1ccc(O)cc1)N1C[C@H](Cc2ccccc2)N(CC2CCCCC2)C(=O)C1=O,2,14,·,·,·,-1
CSc1nsc(SCC(=O)Nc2ccc(O)c(C(=O)O)c2)n1,9,-4,82*,-9,4,10
Cc1ccc(N2CCN(C(=O)C3CCC(=O)N(Cc4ccc(Cl)cc4)C3)CC2)c(C)c1 (stereo not given),-2,2,-11,-2,-2,2
CC(=O)N1CCN(c2ccc(N)cc2)CC1,8,-12,99*,-10,0,18
CN1CC(=O)N(CC(=O)NCCc2ccc(F)cc2)c2ccccc2C1=O,0,-2,-11,5,0,0
Clc1ccccc1C1SCC2Nc3ccccc3CN21 (stereo not given),1,-6,98*,0,2,8
CCOC(=O)[C@]12CCCC3=C1N(CCC3)C(=O)[C@@H](CC(=O)NCCCCc1ccccc1)C2,1,·,·,·,·,-3
CCCCCCCCNC(=O)C1CSCCS(=O)(=O)N1Cc1ccc(F)cc1 (stereo not given),-1,·,·,·,·,1
O=C(Nc1nccs1)c1ccc(Br)o1,0,-2,-2,-1,3,-3
CCC(C)N(C(=O)c1ccc(CNC(=O)c2cccc(Br)c2)cc1)C(C)CC (stereo not given),-2,·,·,·,·,2
CCN(CC)c1ccc(CNc2nc3ccccc3n2C(C)C)cc1,-7,2,·,4,-2,6
CC1(C(=O)NCc2ccco2)Cc2c(-c3ccccc3)ccnc2O1 (stereo not given),0,0,·,·,·,1
CCO[C@@H]1OC(C(=O)N2CCN(Cc3ccc4c(c3)OCO4)CC2)=C[C@H](c2csc3ccccc23)[C@H]1CCCO,·,1,·,3,14*,·
CC(C)CN(C(=O)COC(=O)CCCc1nc2ccccc2s1)c1c(N)n(Cc2ccccc2)c(=O)[nH]c1=O,-3,0,0,-4,2,3
Cc1ccc(NCc2nc3ccccc3n2C)c(C)c1,-3,1,98*,1,1,-1
COc1ccc(NC(=O)CSc2nc3[nH]ncc3c(=O)[nH]2)cc1OC,0,-3,96*,3,0,-3
C#CCOCCOCCOCCNc1nc(N2CCN(C(=O)[C@H](CCCN=C(N)N)n3cc(C(N)[C@@H](C)CC)nn3)CC2)nc(N2CCN(C(=O)[C@H](CCCCN)n3cc([C@@H](N)CC(N)=O)nn3)CC2)n1 (stereo not given in full),8,3,1,80*,4,1
O=C(c1ccc(Br)cc1)N1CCN(c2ccccn2)CC1,22,3,·,·,·,-2
CC1(c2nc3ccccc3[nH]2)c2ccccc2C(=O)N1Cc1ccccc1 (stereo not given),1,1,·,·,·,3
CN1CCN(c2ccc(CNC(=O)c3ccc(-c4ccc(F)c(F)c4)c4ccoc34)cc2)CC1,2,14,·,·,·,0
